The source of these data is PubChem BioAssay (EPA / NIEHS).

The AC50 is the concentration giving half of the maximal activity seen.

Several values for one entry are separate records, joined by “and”; a condition that tells them apart may be missing. Equal values may be shown once. Activity calls are given as the source filed them. The calls were made as follows: active = hit-call score of the fitted dose curve at least 0.9, where 1 is the maximum; inactive = score below 0.9.

The assay is described as follows: CCTE_Shafer_MEA_acute_burst_percentage_std: CCTE's Neural Acute Assay for Standard Deviation of Burst Percentage, Shafer Lab (AID 2284018).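 Also: fitted in the negative direction so actives lower burst percentage SD.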 How it is done:
CCTE_Shafer_MEA_acute assay is conducted using Axion Biosystems 48 well microelectrode array (MEA) plates and Maestro recording system. Each well of the MEA plate contains a grid of 16 microelectrodes embedded in the culture surface. Electrically active cells, such as neurons, can be cultured over the electrodes, and electrical activity in these cells can be recorded extracellularly. The spontaneous firing of neurons is captured from each electrode on a microsecond timescale providing both temporally and spatially precise data. […] The CCTE_Shafer_MEA_acute assay uses primary cultures of rat cortical neurons. As these cultures mature over time, neural networks develop functional activity and form cohesive networks in which electrical activity can be highly coordinated. Baseline 40-minute recordings are made on days post-plating 13 or 15, followed by a secondary 40-minute recording after chemical exposure.CCTE_Shafer_MEA_acute_burst_percentage_std is a component of the CCTE_Shafer_MEA_acute assay. It measures the percentage of spikes (action potential firing) in a single-electrode burst (temporally-clustered groups of spikes) as the number of spikes in bursts divided by the total number of spikes during a recording in a microelectrode array (MEA) using Axion Biosystems Maestro 768 channel amplifier with the AxIS adaptive spike detector. The standard deviation of the burst percentages across electrodes is calculated to report a well-level value. The recordings before and after chemical treatment are used to calculate a percent change in the standard deviation of the burst percentage in each well.Data from the assay component CCTE_Shafer_MEA_acute_burst_percentage_std was analyzed into 1 assay endpoint. This assay endpoint, CCTE_Shafer_MEA_acute_burst_percentage_std, was analyzed in the negative analysis fitting direction relative to DMSO as the negative control and baseline of activity. Using a type of functional reporter, gain or loss-of-signal activity can be used to understand electrical activity.
Spontaneous activity in the cortical cultures was recorded using an Axion Biosystems Maestro 768 channel amplifier and Axion Integrated Studios (AxIS) v1.8 (or later) software. The amplifier recorded from all channels simultaneously (gain = 1200 x; sampling rate = 12.5 kHz/channel): raw signals were filtered with a Butterworth band-pass filter (300-5000 Hz), which filters out slower local field potentials leaving only fast potentials, i.e., "spikes", arising from extracellular currents associated with action potentials (Pine 2006; Wheeler and Nam 2011). On-line spike detection of filtered signals was conducted with the AxIS adaptive spike detector, using a threshold of 8x the root mean squared (rms) noise on each channel. Any electrodes with rms noise levels greater than 5 uV were grounded (e.g., no data were recorded). Once grounded, an electrode was grounded for the duration of the experiment. All recordings were conducted at 37 C. Wells were deemed usable if on the day of the exposure >/= 10 electrodes were active (defined as >/= 5 spikes/min). On DIV 13 or 15, a minimum of three wells from one cortical culture preparation were treated with each compound (0.03-40 uM). Prior to recording baseline activity, each mwMEA plate was placed in the Maestro at 37 C and allowed to sit for 20 min while firing rates stabilized. Baseline activity (40 min) was recorded before the addition of each compound. An additional 40 min of spontaneous activity was recorded in the presence of each compound. Changes in network parameters relative to baseline were assessed following compound treatment.
For the compound `CC(=O)NC1(c2cccc(F)c2)CCN(CC[C@@]2(c3ccc(Cl)c(Cl)c3)CN(c3ccccc3)C(=O)CO2)CC1`, the AC50 is 20 µM (active). As for `CC(C)(C)c1cc(C(C)(C)C)c(O)c(C(C)(C)C)c1`, the outcome was inactive. As for `CCCCCCCCCCCCc1ccccc1S(=O)(=O)O`, the compound was called inactive.

For the compound `Cc1cc(CCN2CCN(c3nsc4ccccc34)CC2)cc2c1NC(=O)CC2(C)C`, the compound was called inactive. `O=C(O)c1ccccc1C(c1ccc(O)cc1)c1ccc(O)cc1`: the compound was classed as inactive. The same measure, in the same setting: the result for `CC[C@H](c1ccc(O)cc1)[C@@H](CC)c1ccc(O)cc1` reads “inactive”; that for `NC(=O)N(O)[C@@H]1C=C[C@H](Oc2cccc(Oc3ccc(F)cc3)c2)C1`, “inactive”. On to `OC1CCC(C2CCCCC2)CC1` (stereo unspecified), for which the compound was classed as inactive. The same measure, in the same setting: the same measure for `CN1CCN(c2ccccc2/C=C2\SCCN(c3ccc(Cl)c(Cl)c3)C2=O)CC1`: “inactive”; for `CCc1ccc(CCOc2ccc(CC3SC(=O)NC3=O)cc2)nc1` (stereo unspecified): “inactive”. Still for that read-out and setting: the same measure for `OCCC(F)(F)C(F)(F)C(F)(F)C(F)(F)C(F)(F)C(F)(F)C(F)(F)C(F)(F)F`: “inactive”. Still for that read-out and setting: the result for `CN(C)C=O` reads “inactive”; that for `CN1CCC[C@H]1c1cccnc1`, “inactive”; that for `Oc1cc2ccccc2c2ccccc12`, “inactive”. Take `CCCOc1sc(C(=O)N2CCC(c3cc(CN)ccc3F)CC2)c(C)c1Br`: the result was inactive. Same read-out and setting: the result for `CC(C)CCCCCCOC(=O)CCCCC(=O)OCCCCCCC(C)C` reads “inactive”; that for `CCC(=C(c1ccc(O)cc1)c1ccc(OCCN(C)C)cc1)c1ccccc1`, “inactive”.

For `CCCCCCCCCCCCCCCS(=O)(=O)Oc1ccccc1`, the compound was called inactive. Turning to `CC#C[C@]1(O)CC[C@H]2[C@@H]3CCC4=CC(=O)CCC4=C3[C@@H](c3ccc(N(C)C)cc3)C[C@@]21C`, the AC50 is 4.22 µM (active) and 6.02 µM (active). Take `CCCCCCCCCCCCN1CCCC1=O`: the outcome was inactive.

In the case of `O=c1c(-c2ccc(O)cc2)coc2cc(O)ccc12`, the call was inactive.
